Only a selection was taken, and hits are over-represented in it overall.
HT1080 IDH1KD tx: kills HT-1080 cells with IDH1 knockdown | HT-1080 IDH1 knockdown viability, ATP luminescence, 48 h | Potency, µM (top dose mostly 46.1 µM), for inactives: at the highest dose activity, negative = toxicity, usual class: cytotoxic | hit rate 2% among 360,000 | AID 686971;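 also: potency is read from the fitted curve at half-maximal effect; 0% = DMSO wells and -100% = cell-free medium wells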
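Viability of IDH1-knockdown HT-1080 fibrosarcoma cells was assessed by CellTiter-Glo after 48 h at 37 °C with titrated compound; concentration-effect curves were classified by fit quality and response size.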
TDP1 cell CPT: DT40-hTDP1 cell growth loss with CPT | AID 686979 | Potency, µM (top dose mostly 46.2 µM), inactives show at the top dose activity change, negative = growth inhibition, most hits filed as inhibitors | hit rate 12% among 420,000 | chicken DT40 Tdp1-/-;hTDP1 cells + 20 nM CPT, ATP luminescence, 48 h; also: potency is read from the fitted curve at half-maximal effect; nearly all actives have a fitted effect of over 55% in size
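Chicken DT40 Tdp1-/- cells stably complemented with human TDP1 were seeded at 400 cells/well in medium containing 20 nM camptothecin, exposed to pin-transferred compounds, and grown at 37 °C for at least 48 hr. Viability was read as ATP luminescence.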
IL1B secr inh: blocks inflammasome-driven IL-1 beta release. THP-1 LPS/ATP IL-1B secretion, AlphaLISA, 16 h; active compounds read low. activity change, % at 57.5 µM. hit rate 4.7% among 360,000. AID 743279; in the data active = activity change below about -50%; inconclusive = mostly about -30% to -49%
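Secreted IL-1B measured by AlphaLISA bead assay after 16 h compound exposure of THP-1 cells; compounds (final up to 57.5 uM) added 1 h before LPS (250 ng/mL) and ATP (1.25 mM) stimulation; lower signal means less secretion.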
ALOX12 inh: blocks human arachidonate 12S-lipoxygenase; hit rate 1.1% among 580,000; P18054; Potency, µM (top dose mostly 108 µM), without a hit: at the top dose activity change, negative = inhibition, hits mostly inhibitors; AID 1671190; purified 12hLO, xylenol orange hydroperoxide absorbance; also: potency is read from the fitted curve at half-maximal effect
Target sequence (P18054 whole entry, looked up): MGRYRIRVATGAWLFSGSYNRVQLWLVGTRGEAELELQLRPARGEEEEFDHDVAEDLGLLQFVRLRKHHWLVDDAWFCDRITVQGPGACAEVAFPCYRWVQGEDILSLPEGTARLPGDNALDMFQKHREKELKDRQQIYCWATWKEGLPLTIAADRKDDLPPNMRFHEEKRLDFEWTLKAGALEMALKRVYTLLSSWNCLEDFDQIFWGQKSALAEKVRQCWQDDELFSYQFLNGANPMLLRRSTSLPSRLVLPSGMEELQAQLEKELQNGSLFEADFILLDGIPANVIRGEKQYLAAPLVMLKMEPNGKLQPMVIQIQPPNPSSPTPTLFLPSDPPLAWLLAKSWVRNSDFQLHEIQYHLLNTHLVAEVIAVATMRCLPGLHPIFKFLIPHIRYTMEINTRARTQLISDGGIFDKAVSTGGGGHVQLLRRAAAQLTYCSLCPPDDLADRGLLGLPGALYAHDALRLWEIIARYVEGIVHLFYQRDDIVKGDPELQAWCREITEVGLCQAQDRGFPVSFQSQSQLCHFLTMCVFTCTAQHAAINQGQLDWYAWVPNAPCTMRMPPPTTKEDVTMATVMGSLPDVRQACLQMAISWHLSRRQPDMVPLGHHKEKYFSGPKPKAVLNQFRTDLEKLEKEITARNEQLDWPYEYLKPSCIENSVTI
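Purified human 12hLO at 150 nM in 25 mM Hepes, 0.01% Triton X-100, pH 7.0, preincubated 15 min at room temperature with compound. Reaction started with 40 uM arachidonic acid, 30 min at room temperature. Hydroperoxide measured by Fe-xylenol orange, 573/405 nm absorbance ratio.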
TDP1 cell noCPT: qHTS for Inhibitors of human tyrosyl-DNA phosphodiesterase 1 (TDP1): qHTS in cells in absence of CPT | DT40 Tdp1-/- hTDP1 cells, no CPT, ATP luminescence, 48 h | Potency, µM (titrated, usually from 46.2 µM), without a hit: at the highest dose activity change, negative = growth inhibition, hits mostly inhibitors | hit rate 15% among 420,000 | AID 686978, 2013; also: potency is read from the fitted curve at half-maximal effect; nearly all actives have a fitted effect of over 55% in size
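Chicken DT40 Tdp1-/- cells stably complemented with human TDP1 were seeded at 400 cells/well with DMSO in place of 20 nM camptothecin. After compound pinning, cells grew at least 48 hr at 37 °C; viability read by CellTiter-Glo luminescence.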
HT1080-NT tox: kills 2HG-producing HT-1080-NT fibrosarcoma cells | HT-1080-NT fibrosarcoma viability, CellTiter-Glo ATP luminescence, 48 h | Potency, µM (doses to about 46.1 µM), for the others: top-dose activity, negative = less viability, most hits filed as cytotoxic | hit rate 1.6% among 360,000 | AID 686970;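 also: NT is the 2HG producing partner of a matched IDH1 knockdown line; potency is read from the fitted curve at half-maximal effect; 0% = DMSO-treated cells and -100% = media-only wells without cells; nearly all actives have a fitted effect of over 55% in size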
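Luminescent CellTiter-Glo readout after 48 hours of compound exposure at 37 degrees C defined viability of HT-1080-NT cells. Activity was normalized to DMSO wells and cell-free media wells; concentration-response curves were fitted and assigned curve classes.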
The depositor's hits bear a star; ? = inconclusive; . = no result shown; [ ] = dose if it differs, or a comment. Unless noted, calls follow the shape of the dose curve; as a rule, active = well fitted curve in the direction sought with a large enough effect; inconclusive = small, poorly fitted or top-dose-only effect, or another doubt; inactive = no such curve, though single readings can be large; an effect the other way counts as inactive or inconclusive. Unless noted, % is scaled to controls: 0 for no effect and ±100 for the full control effect.

SMILES	HT1080 IDH1KD tx	TDP1 cell CPT	IL1B secr inh	ALOX12 inh	TDP1 cell noCPT	HT1080-NT tox
Clc1ccc(CSc2ccc(-c3cccs3)nn2)cc1	.	-0.5%	.	-14.7%	-1.4%	.
CCN(CC)CC(=O)Nc1ccc(-c2nc3cc(NC(=O)CN(CC)CC)ccc3o2)cc1	-2.9%	20.6µM*	-13.1	0.0%	18.4µM*	-2.7%
O=C(/C=C/c1ccccc1)c1ccc2c(c1)OCCCCO2	12.4%	-29.4%	-78.2*	-3.8%	?	5.0%
Cc1ccc(-c2nn(-c3ccccc3)c3[nH]c(=O)c(CNCc4ccccc4)cc23)cc1	?	?	-57.7*	-16.2%	?	?
O=C(Nc1ccnn1C1CCN(Cc2ccc(-c3ccco3)cc2)CC1)C1CC1	.	.	.	11.2µM*	.	.
Cn1c(=O)c2c(nc(N3CCOCC3)n2CCSc2ncccn2)n(C)c1=O	4.0%	20.6µM*	9.2	22.6%	23.1µM*	10.6%
COc1cccc(CC2(CO)CCCN(Cc3cc4ccccc4[nH]3)C2)c1 (stereo not given)	23.1µM*	?	-53.5*	?	?	?
COc1ccc(CCNc2nc3ccccc3n3cnnc23)cc1OC	7.7%	-26.0%	-4.2	-4.0%	?	12.9%
Cc1c(C#N)c(O)n(C)c(=O)c1N=Nc1ccc(S(N)(=O)=O)cc1	-0.8%	?	-18.7	-22.5%	13µM*	-2.2%
CCSc1ccc([C@@H]2[C@@H]3C(=O)N(CC)C(=O)[C@@H]3[C@]3(C(=O)OC)CCCN23)cc1	11.6%	?	16.5	?	23.1µM*	-1.0%
CC(=O)Nc1cccc(NC(=S)Nc2ccc(F)c(Cl)c2)c1	-0.8%	16.4µM*	-7.2	?	?	-6.2%
CCOC(=O)c1cc2ccccc2n1C1CCN(CCc2ccccc2)CC1	?	9.2µM*	-18.9	-67.5%	7.31µM*	?
Cc1ccc(C2CCN(C(=S)Nc3cccc(C)c3)C2)cc1 (stereo not given)	-7.1%	?	10.0	?	18.4µM*	1.1%
Cc1cccc2sc(N(Cc3cccnc3)C(=O)CCS(=O)(=O)c3ccccc3)nc12	.	2.91µM*	.	?	3.26µM*	.
COc1ccc(-n2cc(CNCc3cnc4ccccn34)c(-c3cccc(F)c3)n2)cc1	0.0%	?	-73.2*	-1.3%	?	?
Cc1cc(Br)ccc1OCCn1ccnc1	0.7%	-7.8%	-25.3	-0.2%	-25.8%	-1.6%
Cc1ccc(C)c(Cn2c(=O)n(CCCC(=O)NCc3ccco3)c(=O)c3ccccc32)c1	12.7%	-27.8%	34.9	-5.2%	?	17.8%
Cc1ccccc1OCC(=O)Nc1ccccc1NC(=O)c1ccco1	3.8%	7.3%	30.7	22.2%	-29.4%	3.6%
CCOc1cc(N2CCOCC2)c(OCC)cc1NC(=O)c1cc(C)cc(C)c1	8.9%	13µM*	-7.4	470.9%	11.6µM*	2.4%
O=C(/C=C/c1ccc2c(c1)OCO2)N1CCOCC1	-3.2%	-11.0%	8.6	0.0%	-5.5%	-2.1%
CN(C)c1ccc(/C=C2\SC(=O)N(CC(O)Cn3c4ccccc4c4ccccc43)C2=O)cc1 (stereo not given)	?	?	6.8	7.3%	?	-14.5%
CC1(C(=O)NCc2ccccc2)CN(Cc2ccccc2)Cc2ccc(N3CCOCC3)nc21 (stereo not given)	.	.	.	52.7%	.	.
COc1cccc(C(O)c2nc(-c3cnn(C)c3)cs2)c1 (stereo not given)	0.0%	?	42.2	3.0%	?	4.7%
CNC(=O)Nc1ccc(C2(C(=O)NCc3ccco3)CCC2)cc1	.	.	.	33.2%	.	.
Cc1cc(C)cc(OCC(=O)Nc2nc3c(s2)CC(C(C)(C)C)CC3)c1 (stereo not given)	.	18.4µM*	.	?	23.1µM*	.
SMILES	HT1080 IDH1KD tx	TDP1 cell CPT	IL1B secr inh	ALOX12 inh	TDP1 cell noCPT	HT1080-NT tox
Fc1cc2[nH]cnc2cc1Cl	-0.7%	5.5%	-1.7	0.0%	1.84µM*	13.5%
Cn1c(=O)c2c(nc(CN3CCN(c4ccccc4)CC3)n2Cc2ccccc2Cl)n(C)c1=O	-0.1%	?	24.4	-20.6%	14.6µM*	5.3%
CCOC(=O)c1[nH]cnc1C(=O)Nc1ccc(Cl)cc1	10.2%	-29.6%	-11.3	-1.2%	-9.3%	23.8%
COc1cccc(C(C(=O)NC2CCCC2)N2CCN(c3cc(C)nc4ccccc34)CC2)c1OC (stereo not given)	-3.9%	23.1µM*	-19.8	7.3%	20.6µM*	-11.3%
Brc1ccc2nc(C3CCCCC3)c(Cc3ccccc3)n2c1	?	?	48.8	-29.7%	?	-28.8%
COC(=O)C1=C(N)OC2=C(C(=O)CCC2)C1c1ccccc1Cl (stereo not given)	.	.	.	4.8%	.	.
Cc1cc(C)c2sc(N(Cc3cccnc3)C(=O)CCS(=O)(=O)c3ccccc3)nc2c1	.	4.11µM*	.	?	2.91µM*	.
CC(=O)Nc1cc(-c2ccccc2Cl)cn2c(-c3ccc(S(C)(=O)=O)cc3)cnc12	-19.6%	?	-50.4*	-14.1%	?	?
CCc1cc(C(=O)Cc2ccc(F)cc2)c(O)cc1O	?	-11.1%	43.5	?	?	?
CCCCCn1cc2c(c1-c1ccc(Cl)cc1)c(=O)n(C)c(=O)n2C	.	16.4µM*	.	-5.6%	16.4µM*	.
CCOC(=O)CSc1nc2cc(OC)c(OC)cc2cc1C#N	.	?	.	.	17.8µM*	.
COc1cccc(CN2CCCC(c3nc(C)ncc3-c3ccc(F)cc3)C2)c1OC (stereo not given)	.	?	.	14.5%	20.6µM*	.
Cc1ccc(CNC(=O)[C@H](CC(C)C)NC(=O)N2CCn3c2nc2ccccc23)cc1	.	.	.	42.8%	.	.
Cc1nn2c(NCCc3ncc[nH]3)cc(-c3ccccc3)nc2c1C	.	.	.	130.4%	.	.
CCC(C)NC(=O)N1CC(Oc2ccc(-c3nc(-c4ccccc4)no3)cc2)C1 (stereo not given)	.	.	.	35.7%	.	.
CCOc1ccc(C(=O)Nc2ccc(CN3CCOCC3)cc2)cc1Br	-29.7%	?	?	?	?	?
c1ccc(Cc2nc(-c3ccccn3)no2)cc1	6.2%	-0.2%	-22.6	12.9%	-0.3%	-4.6%
CCCCCCn1c(SCC)nc2c1c(=O)[nH]c(=O)n2C	.	.	.	-47.0%	.	.
O=C(NCCc1c[nH]c2ccccc12)OCCCCOC(=O)NCCc1c[nH]c2ccccc12	?	18.4µM*	-50.8*	-16.3%	23.1µM*	?
O=C(c1ccc(NC(=S)Nc2ccc(Cl)c(Cl)c2)cc1)N1CCCC1	-21.7%	?	-99.3*	?	?	-19.2%
